What all share (test): DAPPL (digital affinity profiling via proximity ligation, sequencing); 10 mM Tris-HCl pH 7.5, 50 mM NaCl, 1 mM DTT, 4% glycerol, room temperature, 30 min; GST-TFs on glutathione beads, 16-mer random dsDNA library, 0.1% formaldehyde crosslink after washing; high values mean tight binding
One test has as its target T1, FLI1 (Homo sapiens, UniProt Q01543 1-452).
T1 sequence: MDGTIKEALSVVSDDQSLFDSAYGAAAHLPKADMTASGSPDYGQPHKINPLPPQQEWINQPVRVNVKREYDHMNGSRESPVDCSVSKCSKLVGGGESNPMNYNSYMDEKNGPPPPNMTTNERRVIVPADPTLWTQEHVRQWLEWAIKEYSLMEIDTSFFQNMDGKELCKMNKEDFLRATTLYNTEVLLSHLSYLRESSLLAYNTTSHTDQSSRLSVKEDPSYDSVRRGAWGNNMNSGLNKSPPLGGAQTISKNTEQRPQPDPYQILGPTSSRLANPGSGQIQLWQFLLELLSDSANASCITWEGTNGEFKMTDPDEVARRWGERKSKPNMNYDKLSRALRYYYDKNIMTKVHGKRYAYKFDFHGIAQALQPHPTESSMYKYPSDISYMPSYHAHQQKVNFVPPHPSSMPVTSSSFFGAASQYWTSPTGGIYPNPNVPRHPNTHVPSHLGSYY
To be noted: protein: recombinant; tags: N-terminal GST; dsDNA, one strand shown. The method, boiled down:
(§1)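 Sequencing on an Illumina NextSeq500 followed washing, crosslinking with 0.1% formaldehyde, proximity ligation (BsaI/T4 ligase, 1 h, 37 °C) and PCR amplification of pools that had been incubated for 30 min at room temperature with 200 nmole of a random double-stranded 16-mer DNA library in Tris/NaCl/DTT/glycerol buffer. Each pool held DNA-barcoded human transcription factors, expressed in yeast as GST fusions and captured on glutathione beads, plus a tag-only sample. Binding signal is a hexamer's read frequency for a factor divided by its frequency in the tag-only sample.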

The target in a further test is T2, ELK1 (Homo sapiens, UniProt P19419 1-428).
T2 sequence: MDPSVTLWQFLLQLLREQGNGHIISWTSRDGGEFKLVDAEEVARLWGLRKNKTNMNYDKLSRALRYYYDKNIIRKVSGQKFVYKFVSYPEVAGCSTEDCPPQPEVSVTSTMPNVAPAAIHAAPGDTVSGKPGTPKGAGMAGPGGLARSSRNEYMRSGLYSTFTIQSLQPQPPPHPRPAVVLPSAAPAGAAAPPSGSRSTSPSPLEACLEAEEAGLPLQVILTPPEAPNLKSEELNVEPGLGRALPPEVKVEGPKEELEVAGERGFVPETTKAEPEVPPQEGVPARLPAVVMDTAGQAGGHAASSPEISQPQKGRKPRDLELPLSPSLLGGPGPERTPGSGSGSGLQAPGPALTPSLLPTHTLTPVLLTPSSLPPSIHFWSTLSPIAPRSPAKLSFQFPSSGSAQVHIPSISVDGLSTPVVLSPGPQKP
As to conditions: protein: recombinant; tags: N-terminal GST; dsDNA, one strand shown. The method, boiled down:
as §1

The target of a further test is T3, GABPA (Homo sapiens, UniProt Q06546 1-454).
T3 sequence: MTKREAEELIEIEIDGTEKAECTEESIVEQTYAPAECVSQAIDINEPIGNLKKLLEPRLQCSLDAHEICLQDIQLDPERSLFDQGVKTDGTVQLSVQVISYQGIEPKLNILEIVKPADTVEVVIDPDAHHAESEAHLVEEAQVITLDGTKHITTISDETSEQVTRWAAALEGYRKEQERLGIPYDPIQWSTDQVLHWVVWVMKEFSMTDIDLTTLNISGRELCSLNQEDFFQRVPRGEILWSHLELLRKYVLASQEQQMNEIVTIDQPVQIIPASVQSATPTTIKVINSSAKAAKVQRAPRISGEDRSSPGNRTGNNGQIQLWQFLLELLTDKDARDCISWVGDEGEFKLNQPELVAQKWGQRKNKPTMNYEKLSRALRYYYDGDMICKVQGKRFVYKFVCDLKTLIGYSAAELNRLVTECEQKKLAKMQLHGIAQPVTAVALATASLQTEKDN
As to conditions: protein: recombinant; tags: N-terminal GST; dsDNA, one strand shown. Put shortly:
as §1

The next test addresses T4, ERG (Homo sapiens, UniProt P11308 1-479).
T4 sequence: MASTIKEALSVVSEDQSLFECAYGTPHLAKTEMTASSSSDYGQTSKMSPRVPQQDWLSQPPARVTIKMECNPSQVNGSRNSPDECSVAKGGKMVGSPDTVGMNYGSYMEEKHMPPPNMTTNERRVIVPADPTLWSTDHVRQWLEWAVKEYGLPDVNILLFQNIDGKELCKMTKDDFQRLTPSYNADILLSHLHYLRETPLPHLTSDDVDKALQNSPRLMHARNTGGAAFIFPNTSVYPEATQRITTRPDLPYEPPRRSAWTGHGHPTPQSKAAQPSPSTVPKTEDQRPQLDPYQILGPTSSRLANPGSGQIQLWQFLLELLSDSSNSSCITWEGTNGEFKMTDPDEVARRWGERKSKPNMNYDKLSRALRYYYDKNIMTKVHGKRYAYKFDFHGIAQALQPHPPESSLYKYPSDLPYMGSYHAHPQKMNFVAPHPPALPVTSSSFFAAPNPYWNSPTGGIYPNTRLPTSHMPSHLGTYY
To be noted: protein: recombinant; tags: N-terminal GST; dsDNA, one strand shown. The method, boiled down: as §1

A further test deals with ELF1 (Homo sapiens, UniProt P32519 1-619). As to conditions: protein: recombinant; tags: N-terminal GST; dsDNA, one strand shown. The method, boiled down:
as §1

In the next test the target is T5, EHF (Homo sapiens, UniProt Q9NZC4 1-300).
T5 sequence: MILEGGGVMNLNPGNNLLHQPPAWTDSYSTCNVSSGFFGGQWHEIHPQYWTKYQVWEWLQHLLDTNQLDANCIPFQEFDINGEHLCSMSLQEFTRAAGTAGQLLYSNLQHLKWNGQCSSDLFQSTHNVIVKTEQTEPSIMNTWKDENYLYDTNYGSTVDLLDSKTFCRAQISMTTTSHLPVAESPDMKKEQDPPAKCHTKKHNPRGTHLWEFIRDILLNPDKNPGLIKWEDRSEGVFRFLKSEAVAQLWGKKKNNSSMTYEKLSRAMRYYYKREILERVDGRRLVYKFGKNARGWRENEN
To be noted: protein: recombinant; tags: N-terminal GST; dsDNA, one strand shown. The method, boiled down: as §1

A further test addresses SPI1 (Homo sapiens, UniProt P17947 1-270). To be noted: protein: recombinant; tags: N-terminal GST; dsDNA, one strand shown. The method, boiled down: as §1
Another test concerns the target SPIB (Homo sapiens, UniProt Q01892 1-262). As to conditions: protein: recombinant; tags: N-terminal GST; dsDNA, one strand shown. The method, boiled down:
as §1

For the next test, the target named is T6, ELK3 (Homo sapiens, UniProt P41970 1-407).
T6 sequence: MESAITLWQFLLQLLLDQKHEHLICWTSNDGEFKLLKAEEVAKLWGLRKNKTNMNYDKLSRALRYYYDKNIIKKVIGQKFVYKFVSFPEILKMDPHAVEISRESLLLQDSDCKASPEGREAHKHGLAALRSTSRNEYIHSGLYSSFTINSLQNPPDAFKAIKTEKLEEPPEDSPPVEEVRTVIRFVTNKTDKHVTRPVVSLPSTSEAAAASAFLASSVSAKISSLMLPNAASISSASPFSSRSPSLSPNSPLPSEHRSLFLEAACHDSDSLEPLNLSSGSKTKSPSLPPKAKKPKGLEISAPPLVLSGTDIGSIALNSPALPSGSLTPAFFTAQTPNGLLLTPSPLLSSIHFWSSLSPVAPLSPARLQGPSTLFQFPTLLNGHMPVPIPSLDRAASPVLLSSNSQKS
To be noted: protein: recombinant; tags: N-terminal GST; dsDNA, one strand shown. Put shortly:
as §1

Another test concerns the target T7, FEV (Homo sapiens, UniProt Q99581 1-238).
T7 sequence: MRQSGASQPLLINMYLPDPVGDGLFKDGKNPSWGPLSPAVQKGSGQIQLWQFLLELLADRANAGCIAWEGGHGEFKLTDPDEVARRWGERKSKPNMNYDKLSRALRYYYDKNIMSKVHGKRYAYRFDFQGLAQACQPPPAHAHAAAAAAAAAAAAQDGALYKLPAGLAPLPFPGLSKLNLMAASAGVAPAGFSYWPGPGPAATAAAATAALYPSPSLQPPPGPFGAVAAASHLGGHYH
To be noted: protein: recombinant; tags: N-terminal GST; dsDNA, one strand shown. Put shortly:
as §1

The target of another test is ETV5 (Homo sapiens, UniProt P41161 1-510). As to conditions: protein: recombinant; tags: N-terminal GST; dsDNA, one strand shown. Put shortly: as §1
The target in another test is HSF1 (Homo sapiens, UniProt Q00613 1-529). To be noted: protein: recombinant; tags: N-terminal GST; chain copies: 3; dsDNA, one strand shown. Put shortly:
as §1

Another test has as its target T8, SPIC (Homo sapiens, UniProt Q8N5J4 1-248).
T8 sequence: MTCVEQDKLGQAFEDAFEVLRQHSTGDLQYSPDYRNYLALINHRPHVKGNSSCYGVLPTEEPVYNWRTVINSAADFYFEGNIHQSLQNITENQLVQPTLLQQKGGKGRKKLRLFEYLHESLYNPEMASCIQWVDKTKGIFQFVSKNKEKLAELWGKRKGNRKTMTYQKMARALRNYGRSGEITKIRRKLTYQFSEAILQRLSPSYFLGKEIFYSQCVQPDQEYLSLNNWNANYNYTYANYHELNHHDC
As to conditions: protein: recombinant; tags: N-terminal GST; dsDNA, one strand shown. The method, boiled down: as §1

For another test, the target named is ELF4 (Homo sapiens, UniProt Q99607 1-663). As to conditions: protein: recombinant; tags: N-terminal GST; dsDNA, one strand shown. Put shortly:
as §1

A further test concerns the target T9, ELK4 (Homo sapiens, UniProt P28324-2 1-405).
T9 sequence: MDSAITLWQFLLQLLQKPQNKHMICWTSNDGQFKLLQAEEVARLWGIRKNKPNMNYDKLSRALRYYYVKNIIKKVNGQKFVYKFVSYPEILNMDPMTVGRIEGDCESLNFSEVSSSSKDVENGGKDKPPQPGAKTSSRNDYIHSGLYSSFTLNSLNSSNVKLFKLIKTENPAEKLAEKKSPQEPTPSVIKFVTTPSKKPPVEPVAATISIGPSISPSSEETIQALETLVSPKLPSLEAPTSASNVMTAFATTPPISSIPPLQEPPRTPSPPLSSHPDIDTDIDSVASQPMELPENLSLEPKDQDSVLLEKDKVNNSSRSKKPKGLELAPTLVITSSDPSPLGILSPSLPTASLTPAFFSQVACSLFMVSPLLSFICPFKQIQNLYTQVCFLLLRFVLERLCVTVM
As to conditions: protein: recombinant; tags: N-terminal GST; dsDNA, one strand shown. The method, boiled down:
as §1

A further test concerns the target T10, ETV2 (Homo sapiens, UniProt O00321 1-342).
T10 sequence: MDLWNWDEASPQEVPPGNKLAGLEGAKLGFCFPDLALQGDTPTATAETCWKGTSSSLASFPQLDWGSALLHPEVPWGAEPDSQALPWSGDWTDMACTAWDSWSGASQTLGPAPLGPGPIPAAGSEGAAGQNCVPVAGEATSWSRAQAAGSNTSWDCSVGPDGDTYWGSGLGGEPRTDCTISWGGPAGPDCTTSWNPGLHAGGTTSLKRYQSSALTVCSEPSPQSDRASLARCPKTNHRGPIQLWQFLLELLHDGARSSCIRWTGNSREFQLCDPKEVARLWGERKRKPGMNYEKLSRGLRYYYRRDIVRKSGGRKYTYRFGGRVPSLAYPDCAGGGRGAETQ
To be noted: protein: recombinant; tags: N-terminal GST; dsDNA, one strand shown. Put shortly:
as §1

A further test deals with CRX (Homo sapiens, UniProt O43186 1-299). As to conditions: protein: recombinant; tags: N-terminal GST; dsDNA, one strand shown. The method, boiled down:
as §1

Another test deals with ETV1 (Homo sapiens, UniProt P50549 1-477). To be noted: protein: recombinant; tags: N-terminal GST; dsDNA, one strand shown. Put shortly:
as §1

Chain of SPIB (Q01892 whole entry): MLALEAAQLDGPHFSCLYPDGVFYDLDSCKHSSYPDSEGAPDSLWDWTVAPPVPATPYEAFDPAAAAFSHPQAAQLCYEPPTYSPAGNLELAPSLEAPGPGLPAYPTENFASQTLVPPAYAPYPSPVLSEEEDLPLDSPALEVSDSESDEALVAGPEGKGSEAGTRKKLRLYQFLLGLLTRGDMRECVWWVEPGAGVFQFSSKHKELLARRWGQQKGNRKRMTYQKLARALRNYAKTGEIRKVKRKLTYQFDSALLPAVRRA
Chain of ETV1 (P50549 whole entry): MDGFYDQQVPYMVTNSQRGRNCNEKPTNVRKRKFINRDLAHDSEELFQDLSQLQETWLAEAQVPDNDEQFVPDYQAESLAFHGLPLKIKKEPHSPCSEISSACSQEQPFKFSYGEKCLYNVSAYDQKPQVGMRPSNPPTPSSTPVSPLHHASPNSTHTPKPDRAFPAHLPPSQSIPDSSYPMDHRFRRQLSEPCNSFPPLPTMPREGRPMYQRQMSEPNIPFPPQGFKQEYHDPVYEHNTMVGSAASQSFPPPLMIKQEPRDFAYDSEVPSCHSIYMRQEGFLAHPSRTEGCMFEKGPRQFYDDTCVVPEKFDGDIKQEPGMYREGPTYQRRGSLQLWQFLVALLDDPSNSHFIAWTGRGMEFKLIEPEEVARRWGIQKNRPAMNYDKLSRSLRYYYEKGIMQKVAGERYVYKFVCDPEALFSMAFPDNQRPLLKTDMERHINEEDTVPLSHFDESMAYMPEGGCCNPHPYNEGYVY
Chain of ELF1 (P32519 whole entry): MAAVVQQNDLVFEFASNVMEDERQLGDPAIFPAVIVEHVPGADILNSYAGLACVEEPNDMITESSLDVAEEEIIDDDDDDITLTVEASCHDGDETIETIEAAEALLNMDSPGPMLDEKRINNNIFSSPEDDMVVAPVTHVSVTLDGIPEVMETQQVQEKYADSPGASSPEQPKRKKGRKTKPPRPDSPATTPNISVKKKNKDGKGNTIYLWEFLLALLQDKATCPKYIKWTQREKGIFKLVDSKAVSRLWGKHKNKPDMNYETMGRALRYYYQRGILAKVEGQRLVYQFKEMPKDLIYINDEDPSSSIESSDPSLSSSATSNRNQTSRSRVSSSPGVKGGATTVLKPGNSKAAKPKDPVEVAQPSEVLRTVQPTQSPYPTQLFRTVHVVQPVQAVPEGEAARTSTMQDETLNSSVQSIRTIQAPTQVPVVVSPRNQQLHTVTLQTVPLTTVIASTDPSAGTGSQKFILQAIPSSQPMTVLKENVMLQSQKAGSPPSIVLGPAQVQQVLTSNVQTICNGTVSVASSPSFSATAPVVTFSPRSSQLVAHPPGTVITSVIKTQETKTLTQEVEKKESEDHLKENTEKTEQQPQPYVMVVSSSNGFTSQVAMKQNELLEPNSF
Chain of HSF1 (Q00613 whole entry): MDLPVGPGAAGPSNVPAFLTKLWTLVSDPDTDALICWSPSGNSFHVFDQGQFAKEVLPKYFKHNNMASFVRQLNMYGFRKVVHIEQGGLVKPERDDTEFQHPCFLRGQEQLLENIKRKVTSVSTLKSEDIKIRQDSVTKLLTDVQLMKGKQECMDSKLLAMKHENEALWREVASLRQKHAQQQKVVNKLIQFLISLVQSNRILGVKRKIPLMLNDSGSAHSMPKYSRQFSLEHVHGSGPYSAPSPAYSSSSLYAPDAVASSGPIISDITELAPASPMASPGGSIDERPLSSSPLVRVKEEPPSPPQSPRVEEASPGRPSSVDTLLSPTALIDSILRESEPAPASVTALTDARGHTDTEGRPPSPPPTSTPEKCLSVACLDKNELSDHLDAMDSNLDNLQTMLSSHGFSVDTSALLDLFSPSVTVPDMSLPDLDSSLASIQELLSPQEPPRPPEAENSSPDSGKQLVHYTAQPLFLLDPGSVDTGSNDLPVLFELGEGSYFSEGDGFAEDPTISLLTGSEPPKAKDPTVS
Chain of ELF4 (Q99607 whole entry): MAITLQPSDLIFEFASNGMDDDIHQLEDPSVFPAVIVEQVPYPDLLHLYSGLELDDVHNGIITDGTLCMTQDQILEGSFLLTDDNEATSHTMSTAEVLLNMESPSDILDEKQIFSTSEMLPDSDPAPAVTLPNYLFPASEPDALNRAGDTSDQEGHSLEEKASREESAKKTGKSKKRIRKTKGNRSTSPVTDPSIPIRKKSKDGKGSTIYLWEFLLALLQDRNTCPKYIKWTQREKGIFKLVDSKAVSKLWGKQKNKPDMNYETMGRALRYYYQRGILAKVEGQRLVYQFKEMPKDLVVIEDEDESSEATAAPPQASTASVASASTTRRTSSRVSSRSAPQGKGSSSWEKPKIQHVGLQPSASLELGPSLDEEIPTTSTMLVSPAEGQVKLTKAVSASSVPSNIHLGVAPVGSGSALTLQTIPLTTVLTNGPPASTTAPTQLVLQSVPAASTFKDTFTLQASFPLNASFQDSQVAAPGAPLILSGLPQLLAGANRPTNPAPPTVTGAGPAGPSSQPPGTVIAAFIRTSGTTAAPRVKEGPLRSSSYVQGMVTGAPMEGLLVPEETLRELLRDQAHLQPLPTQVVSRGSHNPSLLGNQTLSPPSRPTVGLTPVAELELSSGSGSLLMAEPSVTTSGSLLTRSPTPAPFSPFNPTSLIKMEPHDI
Chain of ETV5 (P41161 whole entry): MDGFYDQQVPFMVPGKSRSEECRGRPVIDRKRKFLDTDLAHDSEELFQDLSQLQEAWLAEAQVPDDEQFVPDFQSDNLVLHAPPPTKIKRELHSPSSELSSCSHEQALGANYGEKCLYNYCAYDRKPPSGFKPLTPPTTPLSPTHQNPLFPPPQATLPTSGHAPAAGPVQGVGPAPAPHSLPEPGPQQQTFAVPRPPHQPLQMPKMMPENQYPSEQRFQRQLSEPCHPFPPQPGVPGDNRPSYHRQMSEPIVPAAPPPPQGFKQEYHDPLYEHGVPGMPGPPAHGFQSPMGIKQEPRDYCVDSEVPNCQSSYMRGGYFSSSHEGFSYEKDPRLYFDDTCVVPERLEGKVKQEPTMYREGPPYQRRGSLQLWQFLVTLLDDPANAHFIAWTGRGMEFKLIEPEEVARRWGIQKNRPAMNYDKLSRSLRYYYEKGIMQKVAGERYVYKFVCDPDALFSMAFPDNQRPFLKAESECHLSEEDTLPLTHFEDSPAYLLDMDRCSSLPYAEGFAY
Chain of CRX (O43186 whole entry): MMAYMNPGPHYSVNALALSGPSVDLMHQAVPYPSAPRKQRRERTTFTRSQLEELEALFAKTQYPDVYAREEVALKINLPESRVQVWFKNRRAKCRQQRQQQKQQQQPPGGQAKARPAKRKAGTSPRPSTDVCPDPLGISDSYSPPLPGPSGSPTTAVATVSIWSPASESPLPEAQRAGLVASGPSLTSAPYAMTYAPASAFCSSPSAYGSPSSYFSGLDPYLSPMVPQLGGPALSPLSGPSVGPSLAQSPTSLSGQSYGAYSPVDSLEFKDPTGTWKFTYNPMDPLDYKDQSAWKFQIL

Turning to TTTCGC, the binding signal in the test with FLI1 was 1.11 fold enrichment (6-mer frequency, TF over GST control); with ELK1, 1.12 fold enrichment (6-mer frequency, TF over GST control); with GABPA, 1.06 fold enrichment (6-mer frequency, TF over GST control); with ERG, 1.02 fold enrichment (6-mer frequency, TF over GST control); in the test with ELF1, 1.13 fold enrichment (6-mer frequency, TF over GST control); with EHF, 1.2 fold enrichment (6-mer frequency, TF over GST control). Besides, the binding signal with SPI1 is 1.13 fold enrichment (6-mer frequency, TF over GST control); with SPIB, 1.2 fold enrichment (6-mer frequency, TF over GST control); with ELK3, 1.14 fold enrichment (6-mer frequency, TF over GST control); with FEV, 1.16 fold enrichment (6-mer frequency, TF over GST control); with ETV5, 1.08 fold enrichment (6-mer frequency, TF over GST control); with HSF1, 1.32 fold enrichment (6-mer frequency, TF over GST control). The binding signal with SPIC was 1.2 fold enrichment (6-mer frequency, TF over GST control); with ELF4, 1.08 fold enrichment (6-mer frequency, TF over GST control); with ELK4, 1.24 fold enrichment (6-mer frequency, TF over GST control); with ETV2 it was 1.39 fold enrichment (6-mer frequency, TF over GST control); in the test with CRX, 1.19 fold enrichment (6-mer frequency, TF over GST control); with ETV1 it was 1.09 fold enrichment (6-mer frequency, TF over GST control).

The values above are taken from paper PMC7862700, “An all-to-all approach to the identification of sequence-specific readers for epigenetic DNA modifications on cytosine”.
